In PubChem BioAssay (NCI) one finds growth data, which are given here for 40 compounds.

About 83,000 compounds went through this panel and 20% of them were active in at least one assay; those are over-represented in the sample as a whole.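 Note: values are percent growth. 100 is the growth of untreated cells, values between 100 and 0 indicate rising inhibition; between -100 and 0 indicates cell death.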 Active and inactive are the calls of the source.

The experiment has as its system UO-31 renal. The experiment can be described thus: NCI-60 one-dose screen, 48 h (100 = growth as untreated, 0 = no growth, -100 = all killed). The conditions noted are these: 10 µM unless noted. As for the experimental part: Growth inhibition of the UO-31 human tumor cell line is measured as a screen for anti-cancer activity. Cells are grown in 96 well plates and exposed to the test compound for 48 hours. Compounds are tested at a single concentration, which is 10^-5 M for most compounds. The reported endpoint is percent growth (GI% or GIPRCNT), where numbers from 0 - 100% represent growth inhibition, and numbers from -100% - 0 represent cell death. For example, a value of 40 represents 60% growth inhibition. A value of 0 means no net growth occurred over the course of the experiment. A value of -40 indicates 40% of cells at the beginning of the experiment died by the end of the experiment. A value of -100 means all cells are dead at the end of the experiment.
NCI-60 Human Tumor Cell Lines Screen was performed using the standard one-dose NCI protocol, which is described in more detail at https://dtp.cancer.gov/discovery_development/nci-60/default.htm.
Compounds with GIPRCNT values below 10 were considered active. Activity score was based on GIPRCNT using the following formula: […]
Score is 0 for GIPRCNT values of 100 or above, 50 for GIPRCNT values of 0, and 100 for GIPRCNT values of -100.
With `CCOc1ccc2c(c1)/C(=C\C=C\C1CC(C)C3CC(OCC)CCC3N1CC)CC(C)N2CC` (stereo not given), the growth is 0.241% (active).

For `Oc1cc(Cl)ccc1Cc1ccc(Cl)cc1O`, the growth is 46.4% (inactive).

For `O=C1C=CC(=O)c2c(O)c(CO)c(CO)c(O)c21`, the growth is 75.5% (inactive).

Turning to `Cc1cc(I)nc2ccccc12`, the growth was 91.7% (inactive).

In the case of `CN=C(N)N/N=C(\c1ccccc1)c1ccc(Br)cc1`, the growth is 0.0982% (active).

For the compound `CN(C)c1ccc2cc3c(cc2c1)Oc1ccccc1N3.[Cl][Zn][Cl]`, the growth was 5.78% (active).

Turning to `O=C(c1ccccc1)c1ccc(O)c2ncccc12`, the growth is 7.3% (active).

Consider `CCOc1ccc(Nc2nc3c(s2)C(=O)c2ccccc2C3=O)cc1`, for which the growth is 72.9% (inactive).

On to `O=C1C=CC(O)=CC1=P(c1ccccc1)(c1ccccc1)c1ccccc1`, for which the growth was 71.8% (inactive).

Turning to `COc1ccc2c(c1OC)OCC(CN(C)C)C2=O` (stereo not given), the growth was -72.5% (active).

For `Cc1ccc2c(c1)sc(-c1ccc(N(C)C)cc1)[n+]2C`, the growth is 65.1% (inactive).

For the compound `Oc1ccc(Cl)cc1C(c1cc(Cl)ccc1O)C(Cl)(Cl)Cl`, the growth was 40.8% (inactive).

As to `COc1cc(/C=C/c2ccnc3ccccc23)cc(OC)c1OC`, the growth was 37% (inactive).

Turning to `O=C(OC12CC3CC(CC(C3)C1)C2)c1ccc(NCc2cc(O)ccc2O)cc1`, the growth is -100% (active).

On to `Oc1c(Cl)cc(Cl)cc1C=NCC1CCC(CN=Cc2cc(Cl)cc(Cl)c2O)CC1` (stereo not given), for which the growth is 45.8% (inactive).

Take `NC1=C(Br)C(=O)c2ncccc2C1=O`: the growth was -96.8% (active).

For `Cc1ccc(NC2=CC(=O)C(=O)c3ccccc32)cc1`, the growth is -18.4% (active).

For `N#CCc1cccc2ccccc12`, the growth is 92% (inactive).

On to `O=C(O)c1cc2c(s1)C(=O)c1sccc1C2=O`, for which the growth was -43.1% (active).

As for `COC1=CC(=O)c2c(O)c3c(c(O)c2C1=O)CC(C)(O)OC3` (stereo not given), the growth was 33.8% (inactive).

With `O=C(c1ccccc1)N(CCCl)C(=O)N(CCCl)C(=O)c1ccccc1`, the growth was 82.4% (inactive).

As to `CSc1nc(C)c(C(=O)CCN2CCN(c3ccccn3)CC2)s1`, the growth was 82.9% (inactive).

On to `CC(C)=CCCC(C)C1=C(O)C(=O)C(C)=CC1=O` (stereo not given), for which the growth is -98.3% (active).

With `CCCN(CCC)C(=O)c1ccc(C)cc1`, the growth was 94.1% (inactive).

As to `O=C(O)c1ccc2c(c1)C(=O)c1ccccc1C2=O`, the growth was 87% (inactive).

With `CN(C)c1ccc(/C=C/c2sc3ccc4ccccc4c3[n+]2C)cc1`, the growth was 15.9% (inactive).

Consider `CCc1oc2ccccc2c1C(=O)c1cc(Br)c(O)c(Br)c1`, for which the growth is 84.3% (inactive).

In the case of `CC(C)N=C(N)/N=C(\N)Nc1ccc2ccc3ccccc3c2c1`, the growth is -58.4% (active).

As for `O=C1C(=O)c2cc([N+](=O)[O-])ccc2-c2ccccc21`, the growth is -87.7% (active).

Turning to `NCCCN(CCCN)CCCNCc1c2ccccc2c(CNCCCN(CCCN)CCCN)c2ccccc12`, the growth is 72.4% (inactive).

In the case of `NNc1ccc(Cl)cc1Cl`, the growth was 29.2% (inactive).

In the case of `c1ccc2sc(SSN3CC4CCC(CC4)C3)nc2c1`, the growth was 55.1% (inactive).

In the case of `CCCCCCCCCCCCCCCCCC[S+](C)CC` (stereo not given), the growth is 59.6% (inactive).

As to `CN1CCC(c2ccccc2)(c2ccccc2)C(=O)C1`, the growth is 68.9% (inactive).

In the case of `COc1ccc(C(OCC2OC(n3ccc(NC(=O)c4ccccc4)nc3=O)C(O)C2O)(c2ccccc2)c2ccccc2)cc1` (stereo not given), the growth is 22.7% (inactive).

Regarding `Cn1ccc(=Nc2ccc(NC(=O)c3ccc(N=c4ccn(C)c5ccc([N+](=O)[O-])cc45)cc3)cc2)cc1`, the growth was 82.6% (inactive).

With `CCC(C)(O)Cc1ccc(Cl)cc1` (stereo not given), the growth is 94.2% (inactive).

Take `CC1(C)OCC(COC(c2ccccc2)(c2ccccc2)c2ccccc2)O1` (stereo not given): the growth is 85.7% (inactive).

`O=C(/C=C/C(Cl)(Cl)Cl)Nc1ccc(Cl)cc1`: the growth was -78% (active).

`O=C(Nc1cccc(C(F)(F)F)c1)Oc1ccc(Cl)c2cccnc12`: the growth is -17.3% (active).
